Laboratory results reported in PubChem BioAssay.
Active and inactive are the calls of the source.

Tests used:
[1] = optical density shifts of acrAB sulA E. coli – strain DRC41, OD650, 48 h, E. coli filamentation inducer project, primary screen (AID 1152); details: higher = more signal, called active from +8 up or from −8 down;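 note: E. coli MC1000 strain DRC41 lacking acrAB efflux pump and sulA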
[2] = probe aLefty1 binding on compound microarray – biochemical, small-molecule microarray, 635/667 nm fluorescence, primary screen (AID 1153); details: higher = more signal;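 note: score merges spot fluorescence with signal-to-noise ratio from the scanned slide images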
[3] = plasmodial surface anion channel blockers, osmotic lysis – cell-based, P. falciparum Indochina, OD700, 1 h, primary screen (AID 1154); details: P. falciparum Indochina infected RBC osmotic lysis, higher = more signal, called active from +8 up or from −8 down
[4] = plasmodial surface anion channel blockers, osmotic lysis – cell-based, P. falciparum Indochina, OD700, 2 h, primary screen (AID 1155);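 note: lysis reports solute entry through the parasite surface anion channel PSAC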; details: P. falciparum Indochina infected erythrocytes, higher = more signal, called active from +8 up or from −8 down
[5] = changes in parasitized red cell lysis, either direction – P. falciparum Indochina, OD700, 3 h, PSAC antagonist project, primary screen (AID 1156); details: P. falciparum-infected erythrocytes, osmotic lysis, higher = more signal, called active from +8 up or from −8 down
[6] = plasmodial surface anion channel blockers, osmotic lysis – cell-based, P. falciparum Indochina, OD700, 18 h, primary screen (AID 1157); details: P. falciparum Indochina infected erythrocytes, osmotic lysis OD700, 18 h; higher = more signal, called active from +8 up or from −8 down
[7] = S6 kinase pathway phospho-S6 level changes – cell-based, A549, cytoblot, luminescence, serum-stimulated, primary screen (AID 1158); details: 5 h, higher = more signal;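 note: serum-stimulated A549 lung adenocarcinoma cells; signal is phosphorylated S6 detected by cytoblot immunostaining with HRP secondary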
[8] = target: NADPH oxidase 2 (Homo sapiens) (UniProt P04839); assay: compounds shifting NOX2 Amplex Red fluorescence – cell-based, HEK293-NOX2, PMA-stimulated, NOX inhibitor project, primary screen (AID 1159); details: 45 min, higher = more signal, called active from +8 up or from −8 down; note: test concentration not given here
Chain of NADPH oxidase 2 (Homo sapiens) (P04839 whole entry, looked up): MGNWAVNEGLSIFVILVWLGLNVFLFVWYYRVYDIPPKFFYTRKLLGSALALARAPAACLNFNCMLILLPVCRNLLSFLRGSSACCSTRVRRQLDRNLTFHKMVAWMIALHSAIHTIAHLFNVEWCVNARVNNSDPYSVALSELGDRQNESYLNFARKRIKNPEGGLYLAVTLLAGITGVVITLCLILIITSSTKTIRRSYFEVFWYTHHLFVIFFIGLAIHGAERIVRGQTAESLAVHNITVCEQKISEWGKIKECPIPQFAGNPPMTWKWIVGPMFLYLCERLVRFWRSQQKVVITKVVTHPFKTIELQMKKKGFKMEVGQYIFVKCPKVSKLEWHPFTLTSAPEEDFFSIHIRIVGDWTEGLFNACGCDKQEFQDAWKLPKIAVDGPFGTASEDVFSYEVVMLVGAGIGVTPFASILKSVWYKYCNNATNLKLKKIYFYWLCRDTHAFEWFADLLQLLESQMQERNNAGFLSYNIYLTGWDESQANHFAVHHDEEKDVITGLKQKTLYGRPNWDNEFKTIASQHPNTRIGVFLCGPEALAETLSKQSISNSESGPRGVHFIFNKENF

[9] = target: NADPH oxidase 4 (Homo sapiens) (UniProt Q9NPH5); assay: compounds shifting NOX4 Amplex Red fluorescence – cell-based, HEK293-NOX4, tetracycline-induced, NOX inhibitor project, primary screen (AID 1160); details: HEK293-NOX4, Amplex Red H2O2 fluorescence, 45 min; higher = more signal, called active from +8 up or from −8 down
Chain of NADPH oxidase 4 (Homo sapiens) (Q9NPH5 whole entry, looked up): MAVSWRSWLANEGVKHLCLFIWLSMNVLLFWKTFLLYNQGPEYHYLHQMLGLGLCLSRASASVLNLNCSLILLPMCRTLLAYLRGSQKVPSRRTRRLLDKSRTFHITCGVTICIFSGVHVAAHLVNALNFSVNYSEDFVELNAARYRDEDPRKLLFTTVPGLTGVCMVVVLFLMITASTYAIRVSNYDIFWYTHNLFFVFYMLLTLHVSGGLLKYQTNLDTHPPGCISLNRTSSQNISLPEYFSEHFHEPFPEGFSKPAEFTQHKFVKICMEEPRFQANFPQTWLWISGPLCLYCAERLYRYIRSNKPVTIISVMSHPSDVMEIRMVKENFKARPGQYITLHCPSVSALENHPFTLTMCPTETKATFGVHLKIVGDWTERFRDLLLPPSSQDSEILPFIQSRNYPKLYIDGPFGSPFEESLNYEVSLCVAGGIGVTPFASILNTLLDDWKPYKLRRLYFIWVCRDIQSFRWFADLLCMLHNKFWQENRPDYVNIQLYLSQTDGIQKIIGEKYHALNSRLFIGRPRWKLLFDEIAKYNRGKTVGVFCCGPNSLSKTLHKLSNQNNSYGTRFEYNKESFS

[10] = target: NADPH oxidase 5 (Homo sapiens) (UniProt Q96PH1); assay: compounds shifting NOX5 Amplex Red fluorescence – cell-based, HEK293-NOX5, NOX inhibitor project, primary screen (AID 1161); details: HEK293-NOX5, ionomycin, 45 min, higher = more signal
Chain of NADPH oxidase 5 (Homo sapiens) (Q96PH1 whole entry, looked up): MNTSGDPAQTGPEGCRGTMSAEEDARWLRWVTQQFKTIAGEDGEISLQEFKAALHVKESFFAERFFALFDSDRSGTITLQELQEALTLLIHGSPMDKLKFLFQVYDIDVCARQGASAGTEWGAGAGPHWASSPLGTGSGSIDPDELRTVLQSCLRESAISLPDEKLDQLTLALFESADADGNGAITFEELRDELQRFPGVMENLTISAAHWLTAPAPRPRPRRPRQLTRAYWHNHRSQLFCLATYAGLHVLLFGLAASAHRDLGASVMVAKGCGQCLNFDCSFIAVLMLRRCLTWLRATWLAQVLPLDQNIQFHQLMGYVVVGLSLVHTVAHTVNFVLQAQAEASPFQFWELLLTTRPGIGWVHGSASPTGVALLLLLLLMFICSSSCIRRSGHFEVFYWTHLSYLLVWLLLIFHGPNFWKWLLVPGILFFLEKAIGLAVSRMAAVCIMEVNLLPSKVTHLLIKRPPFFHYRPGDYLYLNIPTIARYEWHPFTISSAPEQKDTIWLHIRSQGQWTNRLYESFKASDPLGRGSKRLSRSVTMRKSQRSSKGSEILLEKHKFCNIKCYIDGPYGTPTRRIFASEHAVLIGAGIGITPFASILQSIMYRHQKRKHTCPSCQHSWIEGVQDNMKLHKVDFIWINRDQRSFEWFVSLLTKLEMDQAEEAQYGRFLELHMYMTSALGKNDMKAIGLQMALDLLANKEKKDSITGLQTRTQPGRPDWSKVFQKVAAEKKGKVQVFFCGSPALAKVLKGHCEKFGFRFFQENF

Row | Compound | z-score [1] | composite z-score [2] | z-score [3] | z-score [4] | z-score [5] | z-score [6] | z-score [7] | z-score [8] | z-score [9] | z-score [10]
1 | COC(=O)C(CC#Cc1ccc2c(c1)[C@]1(C(=O)N2)[C@H](C(=O)NC[C@H](O)c2ccccc2)[C@H]2C(=O)O[C@H](c3ccccc3)[C@H](c3ccccc3)N2[C@@H]1c1ccc(O)cc1)C(=O)OC | -1.21 (inactive) | -0.445 | 1.44 (inactive) | 0.21 (inactive) | -0.506 (inactive) | -0.0801 (inactive) | -0.0784 | 1.4 (inactive) | 0.691 (inactive) | 1.33
2 | Cc1ccc(S[C@]2(C(=O)NC(C)C)CC(=O)N(Cc3ccccc3)[C@@H]2c2ccc(CO)cc2)cc1 | 1.33 (inactive) | 0.082 | 1.66 (inactive) | -0.709 (inactive) | -0.379 (inactive) | -0.581 (inactive) | 1.46 | -0.101 (inactive) | 0.0692 (inactive) | -0.771
3 | COc1ccc([Si](C)(C)[C@@H]2[C@@H](CC(=O)N3Cc4ccccc4C[C@H]3CO)O[C@]3(C(=O)N(Cc4ccc(I)cc4)c4ccccc43)[C@H]2C)cc1 | 1.35 (inactive) | 0.0063 | 4.93 (inactive) | 1.98 (inactive) | 2.47 (inactive) | 1.21 (inactive) | 0.192 | 1.19 (inactive) | 1.15 (inactive) | 0.652
4 | CO[C@H]1O[C@H](CO)[C@@H](OC(=O)Nc2cccc(F)c2)[C@H](OC(=O)Nc2ccc3c(c2)OCO3)[C@@H]1OC(=O)Nc1ccc2c(c1)OCO2 | -0.727 (inactive) | 0.37 | 12 (active) | 2.05 (inactive) | 1.16 (inactive) | 1.18 (inactive) | 0.296 | -3.87 (inactive) | -1.07 (inactive) | -1.81
5 | COc1cc2c(cc1OC)CN(C(=O)[C@@H]1[C@H]3C(=O)O[C@H](c4ccccc4)[C@H](c4ccccc4)N3[C@H](c3ccc(O)cc3)[C@@]13C(=O)Nc1ccc(C#CC4=CCCCC4)cc13)CC2 | 2.03 (inactive) | 0.298 | 1.18 (inactive) | 0.925 (inactive) | 1.2 (inactive) | 1.23 (inactive) | 0.458 | 1.36 (inactive) | 1.03 (inactive) | -0.337
6 | O=C(NC1CC1)[C@@H]1c2ccccc2C(=O)N(C2CCCCC2)[C@H]1c1ccc(CO)cc1 | 0.1 (inactive) | -0.28 | 1.4 (inactive) | 0.295 (inactive) | 0.973 (inactive) | 0.0604 (inactive) | -0.0513 | 0.382 (inactive) | 0.589 (inactive) | 0.536
7 | C=C[C@H](C)[C@@H](OC(=O)Nc1ccc(SC)cc1)c1ccc(OCCO)cc1 | -2.61 (inactive) | 0.459 | 28.3 (active) | 20.6 (active) | 3.01 (inactive) | 2.27 (inactive) | -0.336 | -1.31 (inactive) | -1.23 (inactive) | 0.0398
8 | O=C1O[C@@H](c2ccccc2)[C@@H](c2ccccc2)N2[C@@H](c3ccccc3OCCO)[C@]3(C(=O)Nc4ccc(C#CC5(O)CCCCCC5)cc43)[C@@H](C(=O)N3CCCCCCC3)[C@H]12 | 0.177 (inactive) | 3.07 | 1.14 (inactive) | -0.256 (inactive) | 0.786 (inactive) | -1.64 (inactive) | 1.76 | -0.21 (inactive) | -0.596 (inactive) | 0.147
9 | C=CCNC(=O)[C@@H]1[C@H]2C(=O)O[C@H](c3ccccc3)[C@H](c3ccccc3)N2[C@H](c2ccc(OCCO)cc2)[C@@]12C(=O)Nc1ccc(C#CCNC(N)=O)cc12 | -0.582 (inactive) | 0.124 | 2.55 (inactive) | 0.268 (inactive) | 0.422 (inactive) | -0.0239 (inactive) | 0.386 | 1.88 (inactive) | 1.2 (inactive) | -0.268
10 | CCOC(=O)C1=C[C@@H](C(C)(C)C)N(S(=O)(=O)c2ccc(C)cc2)[C@H]1c1ccc(OC)cc1 | -0.0371 (inactive) | 0.235 | 1.44 (inactive) | 1.11 (inactive) | 0.457 (inactive) | 0.71 (inactive) | -0.454 | -1.67 (inactive) | 0.244 (inactive) | 1.65
11 | OCCCc1cc[n+](Cc2cc3c(cc2Br)OCO3)cc1 | 0.855 (inactive) | 0.0191 | -0.103 (inactive) | 0.0608 (inactive) | -0.895 (inactive) | -0.237 (inactive) | -0.132 | -0.0452 (inactive) | 0.27 (inactive) | -0.112
12 | COC(=O)c1ccc(OC)c(/C=C\CC(OC(=O)c2ccncc2)c2ccccc2)c1 (stereo not given) | 2.32 (inactive) | -0.206 | 20.4 (active) | 3.1 (inactive) | 0.543 (inactive) | -1.02 (inactive) | 1.93 | -0.552 (inactive) | 0.529 (inactive) | -0.408
13 | CC[C@@H]1C=C(C(=O)O)[C@H](c2cccc(Cl)c2)N1S(=O)(=O)c1ccc(C)cc1 | -1.23 (inactive) | 0.0043 | 0.522 (inactive) | 0.229 (inactive) | -0.0699 (inactive) | 0.29 (inactive) | -0.861 | 0.416 (inactive) | 0.185 (inactive) | 0.272
